Source: PubChem (National Center for Advancing Translational Sciences (NCATS))
D2 PAM-1 – positively modulates the human D2 dopamine receptor allosterically; P14416; potentiation, % at 10 µM; hit rate 0.34% among 340,000; HEK293 T-REx D2, calcium flux, EC20 dopamine potentiation;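 active = potentiation over 3 SD above the plate norm, cut at about 30% in these data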
Target sequence (P14416 whole entry, looked up): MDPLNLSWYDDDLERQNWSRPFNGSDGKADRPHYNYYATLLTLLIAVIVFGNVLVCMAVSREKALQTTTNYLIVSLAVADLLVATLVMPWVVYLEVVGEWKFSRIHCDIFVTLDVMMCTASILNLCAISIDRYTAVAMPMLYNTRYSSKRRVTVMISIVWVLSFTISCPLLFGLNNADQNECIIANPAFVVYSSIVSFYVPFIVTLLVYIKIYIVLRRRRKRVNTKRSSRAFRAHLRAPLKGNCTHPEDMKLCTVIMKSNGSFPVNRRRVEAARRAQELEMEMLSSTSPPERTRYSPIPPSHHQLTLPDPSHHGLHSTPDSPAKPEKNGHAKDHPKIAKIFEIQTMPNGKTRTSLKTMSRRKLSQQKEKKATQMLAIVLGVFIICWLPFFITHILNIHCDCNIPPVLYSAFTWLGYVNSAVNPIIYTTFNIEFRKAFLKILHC
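Potentiation of an EC20 dopamine calcium response is measured in a force-coupled, tetracycline-inducible Hek293 Trex D2 line. Compound-only kinetic reads over 180 s flag agonists before dopamine addition.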
D2 antag – antagonizes the human D2 dopamine receptor | AID 485344 | HEK293 TREx D2 cells, calcium flux, dopamine EC80 | inhibition, % at 10 µM | hit rate 2% among 340,000; in the data active = inhibition above about 30%; inactive = below that, where a call was filed
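Read-out: kinetic calcium fluorescence (1 cycle/s) in inducible HEK293 T-REx D2 cells after an EC80 dopamine addition that followed 180 s compound preincubation. Loss of the dopamine response indicates antagonism.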
D2 PAM-2 – potentiates the human D2 dopamine receptor allosterically; P14416; DiscoveRx D2 beta-arrestin cells, luminescence, 90 min; 100% = 57 uM dopamine signal; potentiation, % (no concentration beside the values); hit rate 0.23% among 360,000; AID 624464; in the data active = potentiation above about 50%
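D2 cells co-treated with compound plus 50 nM dopamine (EC20) for 90 min at 37 deg C to detect potentiation. Beta-arrestin recruitment was read as enzyme-fragment luminescence after 1 h at ambient temperature. Full response was set by 57 uM dopamine.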
D2 ag-1 – human D2 receptor agonism in beta-arrestin assay. P14416. DiscoveRx PathHunter D2 beta-arrestin, luminescence, 90 min; 100% = 57 uM dopamine signal. activation, % (concentration not given with the values). hit rate 0.084% among 360,000. AID 624465; in the data active = activation above about 40%
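DiscoveRx PathHunter D2 beta-arrestin cells (2,100/well) attached overnight, then compound-stimulated 90 min at 37 C in HBSS/10 mM HEPES/0.1% Tween-20 buffer; beta-galactosidase complementation read by luminescence after 1 h at ambient temperature. Dopamine 57 uM final (EC100) as control.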
D2 ag-2 – agonists of human D2 dopamine receptor; hit rate 0.53% among 340,000; P14416; activation, % at 2 µM; HEK293 T-REx D2 cells, calcium flux agonist mode;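 active = activation over 3 SD above normal in the single-dose calcium agonist read, cut at about 30% in these data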
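Agonism scored from kinetic calcium signal (1 read/sec, 180 s) following compound pin transfer, after a 10 s baseline. Cells: HEK293 Trex line expressing inducible D2 receptor coupled to calcium, dye-loaded after overnight culture at 30 C.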
Numbers stand for hits; n = inactive; u = inconclusive; x = no result shown. A selection: hits, their analogues and other compounds. The true share with any hit is near 2.4%.

SMILES	D2 PAM-1	D2 antag	D2 PAM-2	D2 ag-1	D2 ag-2
CCOc1ccc(CNc2ccc(N3CCCC3)cc2)cc1	n	n	n	n	n
CCc1ccccc1NS(=O)(=O)c1ccc2c(c1)CCCN2C(=O)C1CCC1	n	x	x	x	n
O=C(Cc1ccccc1)c1c[nH]c(C(=O)O)c1	n	n	n	n	n
O=C(Nc1cccs1)Nc1ccccc1Cl	n	n	n	n	n
CCOc1ccccc1CNC(=O)c1ccc2c(c1)sc1nc(-c3cccc(OC)c3)cn12	n	x	x	x	n
CCN(CC)CCNC(=O)c1cc(-c2ccc(Br)s2)nc2ccccc12	n	n	n	n	n
CC(=O)c1ccc(NC(=S)N2CCC(Cc3ccccc3)CC2)cc1	n	32	n	n	n
CC(=O)Nc1ccc(OC(=O)c2ccc(Br)c([N+](=O)[O-])c2)cc1	n	30	n	n	n
O=C(NCCN1C(=O)S/C(=C\c2ccccc2)C1=O)C1CCN(S(=O)(=O)c2cccs2)CC1	n	33.4	n	n	n
COc1cc(C(=O)O/N=C(\N)c2cccc([N+](=O)[O-])c2)cc(OC)c1OC	n	n	55	u	n
COCC(C)n1c(SCc2ccc(OC)c(F)c2)nc2ccccc2c1=O (stereo unspecified)	x	x	n	n	x
CCOC(=O)c1cccc(NC(=O)c2cc(-c3ccc(Cl)s3)nc3ccccc23)c1	n	x	x	x	n
COc1ccc(OC)c(S(=O)(=O)N2CCN(c3c(C)cccc3C)CC2)c1	n	36	n	n	n
COc1ccccc1N1CCN(C2CCCN(S(=O)(=O)c3ccc(C)cc3)C2)CC1 (stereo unspecified)	n	66.5	n	n	n
O=c1ccc2ccccc2c2ccccc12	x	x	n	n	x
CCn1c2ccccc2c2cc(/C=N/NC(=O)c3ccccc3C)ccc21	n	36	n	n	n
CCN(CCCNC(=O)c1ccc(Sc2ccc(Cl)cc2)c(NC(C)=O)c1)c1ccccc1	n	x	x	x	n
COc1ccccc1NC(=O)C1=C(C)Nc2nc3ccccc3n2C1c1ccccc1Cl (stereo unspecified)	n	x	x	x	x
O=C1/C(=C/c2ccc(N3CCCC3)cc2)NC(=S)N1C1CC1	n	n	n	n	48
COC(=O)CCC(=O)OC1(C)C(=O)C2=CN(C(CO)CO)C(c3ccc(OC)cc3)=CC2=C(Br)C1=O (stereo unspecified)	n	30.0	x	x	n
COc1ccc2cc(C(C)C(=O)N3CCC(C(N)=O)CC3)ccc2c1 (stereo unspecified)	32.3	n	n	n	n
O=C(NCc1nnc(SCC(=O)N2CCCC2)o1)c1c(F)cccc1F	n	32	n	n	n
CC(NC(=O)Cn1cnnn1)c1cccc(C(F)(F)F)c1 (stereo unspecified)	37.9	n	n	n	n
Cc1cc(C(=O)OCC(=O)NNC(=O)c2cccs2)ccc1[N+](=O)[O-]	n	n	n	n	n
O=C(Nc1cc(F)ccc1F)C1CCN(C(=O)c2cnn(-c3ccccc3)c2-n2cccc2)CC1	n	x	x	x	x
SMILES	D2 PAM-1	D2 antag	D2 PAM-2	D2 ag-1	D2 ag-2
C/C=C\C(=O)Nc1cccc(C2=NOC3(C2)C[C@@H](C(N)=O)N(C(=O)C2(C)CC2)C3)c1 (stereo partly specified)	n	34	n	n	n
CCn1c(=O)cc(OCC(=O)N2CCN(c3ccc(C)cc3)C(C)C2)c2ccccc21 (stereo unspecified)	n	x	x	x	n
Cc1ccccc1/C=C/c1nc2ccccc2c(=O)[nH]1	n	n	n	n	n
O=C(Nc1ccccc1N1CCCCC1)c1ccc(-c2cccc(Cl)c2)o1	n	n	n	n	n
Cc1ccc(C)c(N2CCN(C(=O)c3c(C)oc4nc(C)nc(N5CCOCC5)c34)CC2)c1	n	x	x	x	n
COc1ccc(/C=C2\SC(N)=NC2=O)cc1Br	n	n	n	n	n
Cc1nc(-c2ccc(Cl)cc2)sc1C1(C)CC(c2cccc(Cl)c2)=NO1 (stereo unspecified)	n	n	n	n	n
CCCCCCCC(=O)N/N=C(\C)c1ccc(O)cc1O	n	71.8	n	n	n
COc1cccc(CC2(CO)CCCN(Cc3ccccc3Cl)C2)c1 (stereo unspecified)	n	n	n	n	n
COc1ccc(N2CCN(C(=O)C3CCN(S(=O)(=O)c4cnc[nH]4)CC3)CC2)cc1	n	x	x	x	n
COC(=O)c1[nH]c2cc(C)ccc2c1NC(=O)CN1CCN(c2ccccc2OC)CC1	n	70	n	n	n
CCCCCn1cnc2c(=S)nc(N)[nH]c21	n	49	n	n	n
